Data as given in PubChem BioAssay (NCATS).
Results filed as inconclusive are left out. Activity calls are given as the source filed them. Calls follow the shape of the dose curve; as a rule, active = well fitted curve in the direction sought with a large enough effect; inconclusive = small, poorly fitted or top-dose-only effect, or another doubt; inactive = no such curve, though single readings can be large; an effect the other way counts as inactive or inconclusive.

What was measured:
[1] = molecular target: Glutathione peroxidase 1 (Homo sapiens) (UniProt P07203); assay: Primary qHTS Assay for Inhibitors of Recombinant Selenoprotein Glutathione Peroxidase 1 (GPX1) (AID 1845191); also: nearly all actives have a fitted effect of over 65% in size; also: potency is read from the fitted curve at half-maximal effect; as to activity, negative = inhibition: % is scaled to controls: 0 for no effect and ±100 for the full control effect
Chain of Glutathione peroxidase 1 (Homo sapiens) (P07203 whole entry, looked up): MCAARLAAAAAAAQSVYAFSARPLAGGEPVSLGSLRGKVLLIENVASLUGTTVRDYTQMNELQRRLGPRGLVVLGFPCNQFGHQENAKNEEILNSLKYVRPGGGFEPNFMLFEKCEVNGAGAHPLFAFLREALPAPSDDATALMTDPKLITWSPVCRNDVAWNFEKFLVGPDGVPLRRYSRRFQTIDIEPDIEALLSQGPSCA
Method in brief: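 GR-coupled readout: NADPH consumption tracked by fluorescence, ex 340/em 450 nm, at t=0 and after 15 min at RT. Final mix 10 nM GPX1, 1 mM GSH, 0.5 mM CHP, 0.5 mM NADPH, 100 nM GR, 0.01% BSA, following 30 min enzyme–compound preincubation.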

[2] = molecular target: Phospholipid hydroperoxide glutathione peroxidase GPX4 (Homo sapiens) (UniProt P36969); assay: Primary qHTS Assay for Inhibitors of Recombinant Selenoprotein Glutathione Peroxidase 4 (GPX4) (AID 1845192); also: nearly all actives have a fitted effect of over 65% in size; also: potency is read from the fitted curve at half-maximal effect; as to activity change, negative = inhibition: series mostly up to about 50 µM; % is scaled to controls: 0 for no effect and ±100 for the full control effect
Chain of Phospholipid hydroperoxide glutathione peroxidase GPX4 (Homo sapiens) (P36969 whole entry, looked up): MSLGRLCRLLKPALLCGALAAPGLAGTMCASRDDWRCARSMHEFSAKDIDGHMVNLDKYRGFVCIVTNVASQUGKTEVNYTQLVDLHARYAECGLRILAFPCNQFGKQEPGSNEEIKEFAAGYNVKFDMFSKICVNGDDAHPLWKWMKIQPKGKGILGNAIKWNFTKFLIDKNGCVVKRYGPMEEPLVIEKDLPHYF
Method in brief: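 Steps: GPX4 plus compound, 30 min RT; add GR/GSH/NADPH master mix; start with cumene hydroperoxide; read 340/450 nm fluorescence at 0 and 15 min. Finals were 200 nM GPX4, 1 mM GSH, 0.5 mM CHP, 0.5 mM NADPH, 100 nM GR.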

[3] = molecular target: Luciferin 4-monooxygenase (Photinus pyralis) (UniProt P08659); assay: Primary firefly luciferase (FLuc) qHTS assay for identification of artifact compounds. (AID 1845220); also: nearly all actives have a fitted effect of over 60% in size;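 as to activity change, negative = inhibition: series mostly up to about 54 µM; plate controls were DMSO vehicle for no effect and no enzyme for full effect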
Method in brief: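 Enzymatic FLuc inhibition assay: compounds pre-exposed to luciferin/ATP (10 uM each) for 15 min, then purified P. pyralis enzyme at 10 nM added. Read-out: luminescence at 5 min.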

[4] = Primary fluorescence-based thiol-reactive (MSTI) qHTS assay for identification of artifact compounds. (AID 1845221); also: nearly all actives have a fitted effect of over 65% in size; also: potency is read from the fitted curve at half-maximal effect;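 as to activity change, negative = thiol reactive: series mostly up to about 54 µM; thiol-reactive compounds lower the probe fluorescence signal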
Method in brief: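 qHTS titration of compound; 4 uM MSTI, PBS pH 7.4, 2% DMSO; 1 h RT, dark; fluorescence 525/598 nm; normalized to Acetyl-MSTI and MSTI; 4-parameter Hill fit.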

[5] = tested on: Nanoluciferase (engineered Oplophorus gracilirostris luciferase); assay: Primary Nanoluciferase (NLuc) qHTS assay for identification of artifact compounds. (AID 1845222);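 also: NLuc secreted into diluted conditioned medium of S16 cells; series mostly up to about 54 µM; 0% = DMSO and -100% = no enzyme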
Method in brief: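 S16 cell supernatant NLuc, 1:55; cpds qHTS; 15 min RT dark; Nano-Glo substrate 1:100, 5 min; luminescence; Hill fit of % inhibition.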

[6] = Primary redox qHTS assay for identification of artifact compounds. (AID 1845223); also: potency is read from the fitted curve at half-maximal effect;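 as to redox activity (% of DA3003): 0% = DMSO and 100% = reference compound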
Method in brief: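 Redox-cycling detection via DTT (250 uM final) oxidation coupled to Amplex Red (25 uM)/HRP (250 mU/mL) in HBSS. 15 min preincubation plus 30 min after DTT, room temperature. Ex/Em 525/598 nm; 4-parameter Hill fit against DMSO and 10 uM DA3003.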

CC1=CCC2C(C)(C)CCC[C@]2(C)[C@@]12CC[C@](C)(CC(=O)O)O2 (some centres not stated)
inactive: Potency [1] | Potency [2] | Potency [3] | Potency [4] | Potency [5] | Potency [6]

Cc1cnc(NC(=O)Nc2cc(Br)c(C)cc2OCC2CNCCO2)cn1 (configuration not stated)
inactive: Potency [1] | Potency [2] | Potency [3] | Potency [4] | Potency [5] | Potency [6]

CC1(C)CC[C@]2(C(=O)O[C@@H]3O[C@H](CO)[C@@H](O)[C@H](O)[C@H]3O)CC[C@]3(C)C(=CCC4[C@@]5(C)C[C@@H](O)[C@H](O)C(C)(C)C5[C@H](O)C[C@]43C)[C@@H]2[C@@H]1O (some centres not stated)
inactive: Potency [1] | Potency [2] | Potency [3] | Potency [4] | Potency [5] | Potency [6]

CC(C)C(C#N)O[C@@H]1O[C@H](CO[C@@H]2O[C@@H](C)[C@H](O)[C@@H](O)[C@H]2O)[C@@H](O)[C@H](O)[C@H]1O (some centres not stated)
inactive: Potency [1] | Potency [2] | Potency [3] | Potency [4] | Potency [5] | Potency [6]

CCOCc1cc(OC)c(-c2ccc(C[C@H](NC(=O)c3c(F)cccc3F)C(=O)O)cc2)c(OC)c1
inactive: Potency [1] | Potency [2] | Potency [3] | Potency [4] | Potency [5] | Potency [6]

COc1cc(C(=O)NC2CCN(C)CC2)ccc1Nc1ncc2c(n1)N(C1CCCC1)CC(F)(F)C(=O)N2C
inactive: Potency [1] | Potency [2] | Potency [3] | Potency [4] | Potency [5] | Potency [6]

C=CC1(C)CC(OC(=O)/C(C)=C\COC(C)=O)C(C(=C)C(=O)O)C(O)C1C(=C)CO (configuration not stated)
inactive: Potency [1] | Potency [2] | Potency [3] | Potency [4] | Potency [5] | Potency [6]

C=C1CC[C@@H]2[C@](C)(CO[C@@H]3O[C@H](CO)[C@@H](O)[C@H](O)[C@H]3O)[C@H](O)CC[C@@]2(C)[C@@H]1C/C=C1/C(=O)OC[C@H]1O
inactive: Potency [1] | Potency [2] | Potency [3] | Potency [5] | Potency [6]
active: Potency [4] 13 µM

CC1(C)CC(NC(=O)C(=O)Nc2ccc(Br)cc2)CC(C)(C)N1
inactive: Potency [1] | Potency [2] | Potency [3] | Potency [4] | Potency [5] | Potency [6]

C[C@@H]1O[C@@H](O[C@@H]2[C@@H](O)[C@@H](O[C@]3(CO)O[C@H](CO)[C@@H](O)[C@@H]3OC(=O)/C=C/c3ccc(O)cc3)O[C@H](CO)[C@H]2OC(=O)/C=C/c2ccc(O)cc2)[C@H](O)[C@H](O)[C@H]1O[C@@H]1O[C@@H](C)[C@H](O[C@@H]2OC[C@](O)(CO)[C@H]2O)[C@@H](O)[C@H]1O
inactive: Potency [1] | Potency [2] | activity change, negative = inhibition [3] -0.433% [at 11.6 µM] | activity change, negative = thiol reactive [4] 79.7% [at 11.5 µM] | activity, negative = inhibition [5] 0% [at 11.6 µM] | redox activity (% of DA3003) [6] 17.5% [at 11.5 µM]

C/C(=C\C=C\C(C)C1CCC2(C)C3CCC4C(C)(C)C(=O)CCC45CC35CCC12C)C(=O)O (configuration not stated)
inactive: Potency [1] | Potency [2] | Potency [3] | Potency [4] | Potency [5] | Potency [6]

Fc1ccc2nc(CCC#Cc3ccccn3)cn2c1
inactive: Potency [1] | Potency [2] | Potency [3] | Potency [4] | Potency [5] | Potency [6]

OC/C=C/C=C/[C@H]1Cc2cc(O)cc(O)c2O1
inactive: Potency [1] | Potency [2] | Potency [3] | Potency [5]
active: Potency [4] 8.44 µM | Potency [6] 18.9 µM

CCCn1c(=O)c2[nH]c(-c3ccc(OCC(=O)O)cc3)nc2n(CCC)c1=O
inactive: Potency [1] | Potency [2] | Potency [3] | Potency [4] | Potency [5] | Potency [6]

COc1cc(/C=C/C(=O)O[C@H]2[C@H](O)[C@@H](CO)O[C@@]2(CO)O[C@H]2O[C@H](CO)[C@@H](O)[C@H](O)[C@H]2O)ccc1O
inactive: Potency [1] | Potency [2] | Potency [3] | Potency [4] | Potency [5] | Potency [6]

COc1ccc(CN2C(=O)C(=O)c3cc(S(=O)(=O)N4CCC[C@H]4COc4cccnc4)ccc32)cc1
inactive: Potency [3] | Potency [4] | Potency [5] | Potency [6]
active: Potency [1] 22.7 µM | Potency [2] 25.5 µM

CCN(CC)Cc1ccc(C(=O)N(CCc2ccccc2OC)[C@@H]2CCNC2)cc1
inactive: Potency [1] | Potency [2] | Potency [3] | Potency [4] | Potency [5] | Potency [6]

COc1c2ccoc2cc2oc(CO[C@@H]3O[C@H](CO)[C@@H](O)[C@H](O)[C@H]3O)cc(=O)c12
inactive: Potency [1] | Potency [2] | Potency [3] | Potency [4] | Potency [5] | Potency [6]

O=C(O)C(O[C@@H]1O[C@H](CO[C@@H]2O[C@H](CO)[C@@H](O)[C@H](O)[C@H]2O)[C@@H](O)[C@H](O)[C@H]1O)c1ccccc1 (some centres not stated)
inactive: Potency [1] | Potency [2] | Potency [3] | Potency [4] | Potency [5] | Potency [6]

C[C@@H]1O[C@@H](O[C@@H]2CO[C@@H](O[C@H]3CC[C@@]4(C)C(CC[C@]5(C)C4CC=C4[C@@H]6CC(C)(C)CC[C@]6(C(=O)O[C@@H]6O[C@H](CO)[C@@H](O)[C@H](O)[C@H]6O)CC[C@]45C)[C@]3(C)CO)[C@H](O)[C@H]2O[C@@H]2O[C@H](CO)[C@@H](O)[C@H](O)[C@H]2O)[C@H](O)[C@H](O)[C@H]1O (some centres not stated)
inactive: Potency [1] | Potency [2] | outcome [3] inactive [at 11.6 µM] | activity change, negative = thiol reactive [4] 216% [at 11.5 µM] | activity, negative = inhibition [5] -0.413% [at 11.6 µM] | redox activity (% of DA3003) [6] 7.97% [at 11.5 µM]

O=C1OCc2cc3cccc(O[C@@H]4O[C@H](CO)[C@@H](O)[C@H](O)[C@H]4O)c3c(O)c21
inactive: Potency [1] | Potency [2] | Potency [3] | Potency [5] | Potency [6]
active: Potency [4] 1.65 µM

CC1(C)CC[C@]2(C(=O)O[C@@H]3O[C@H](CO[C@@H]4O[C@H](CO)[C@@H](O)[C@H](O)[C@H]4O[C@@H]4O[C@H](CO)[C@@H](O)[C@H](O)[C@H]4O)[C@@H](O)[C@H](O[C@@H]4O[C@H](CO)[C@@H](O)[C@H](O)[C@H]4O)[C@H]3O)CC[C@]3(C)C(=CCC4[C@@]5(C)CC[C@@H](O)[C@@](C)(C(=O)O[C@@H]6O[C@H](CO)[C@@H](O)[C@H](O)[C@H]6O)C5CC[C@]43C)[C@@H]2C1 (some centres not stated)
inactive: activity, negative = inhibition [1] -10.6% [at 9.52 µM] | outcome [2] inactive [at 9.73 µM] | activity change, negative = inhibition [3] 2.91% [at 11.6 µM] | activity change, negative = thiol reactive [4] 344% [at 11.5 µM] | activity, negative = inhibition [5] 2% [at 11.6 µM] | redox activity (% of DA3003) [6] 5.34% [at 11.5 µM]
